In the library only some 1.6% were active in any assay of this set; here they are far more common.
PABP FP inh: PABP poly(A) RNA binding inhibitors, primary screen, biochemical, fluorescence polarization, uHTS | Polyadenylate-binding protein 1 (Homo sapiens), P11940 | calls only at 35 µM | 290,000 compounds, 1% hits;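 further: calls also rest on retests at 20 µM and on dose response follow-up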
Target sequence (P11940 whole entry, looked up): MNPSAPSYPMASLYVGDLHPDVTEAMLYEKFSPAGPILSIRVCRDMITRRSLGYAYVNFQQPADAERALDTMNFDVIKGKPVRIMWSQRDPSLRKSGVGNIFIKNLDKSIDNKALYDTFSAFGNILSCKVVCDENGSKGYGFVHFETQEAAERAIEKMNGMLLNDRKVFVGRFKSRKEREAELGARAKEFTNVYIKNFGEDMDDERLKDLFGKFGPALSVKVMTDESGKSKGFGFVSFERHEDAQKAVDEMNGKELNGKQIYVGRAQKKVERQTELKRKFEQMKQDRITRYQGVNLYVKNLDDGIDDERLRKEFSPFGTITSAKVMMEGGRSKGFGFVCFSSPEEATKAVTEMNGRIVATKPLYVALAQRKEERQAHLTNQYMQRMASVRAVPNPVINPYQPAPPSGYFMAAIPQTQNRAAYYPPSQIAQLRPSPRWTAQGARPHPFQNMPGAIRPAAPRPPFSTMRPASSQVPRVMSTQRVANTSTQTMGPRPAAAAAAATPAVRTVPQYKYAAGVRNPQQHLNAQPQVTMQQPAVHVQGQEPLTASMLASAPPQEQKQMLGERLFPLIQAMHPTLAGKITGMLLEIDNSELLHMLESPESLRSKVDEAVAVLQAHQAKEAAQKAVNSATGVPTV
MLLE-PAM2 inh: inhibitors of PABP1 MLLE–PAM2 peptide binding, primary screen, biochemical, fluorescence polarization, FITC-PAM2, GST-MLLE | Polyadenylate-binding protein 1 (Homo sapiens), P11940 | 360,000 compounds, 0.36% hits | AID 588489, 2011 | inhibition, % at 20 µM; in the data active means inhibition above about 35%, passing the limit was not always enough;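 further: plate controls were DMSO wells with GST-MLLE for no effect and wells lacking GST-MLLE protein for full effect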
eIF4H FP inh: human eIF4H binding inhibitors, primary screen, translation initiation inhibitor project, biochemical, uHTS, fluorescence polarization | 290,000 compounds, 0.94% hits | AID 2012, 2009 | Eukaryotic translation initiation factor 4H (Homo sapiens), Q15056 | inhibition, % at 35 µM | eIF4H fluorescence polarization binding assay;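 further: calls also rest on retests at 20 µM and on dose response follow-up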
TCR CD3 inh: inhibitors of human TCR-CD3 interaction, primary screen, biochemical, fluorescence, TAMRA-labeled TCR probe | T-cell receptor (TCR) | inhibition, % at 9.4 µM | 360,000 compounds, 0.37% hits | AID 651800, 2012; in the data active means inhibition above about 19%;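 further: recombinant mutant TCR 2C K166C tagged with TAMRA read by polarization; 0% = receptor in buffer alone and 100% = receptor with positive control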
BSA probe FL: compounds interfering with TAMRA-BSA probe, counter-screen for TCR-CD3 interaction inhibitor project, biochemical, fluorescence, TAMRA-labeled BSA; shares compounds with TCR CD3 inh; AID 652035, 2013; inhibition, % at 9.4 µM; TAMRA-labeled BSA probe fluorescence counterscreen; 1,200 compounds, 10% hits; in the data active means inhibition above about 23%;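 further: 0% = buffer low control and 100% = reference high control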
TCR-CD3 conf: TCR-CD3 interaction inhibitors, retest, confirmation, biochemical, fluorescence, TAMRA-labeled TCR probe. shares compounds with TCR CD3 inh. TAMRA-labeled TCR probe fluorescence binding assay. inhibition, % at 9.4 µM. 1,200 compounds, 48% hits. AID 652036, 2013; in the data active means inhibition above about 19%
Starred values were filed as active, the others as inactive; i = inactive; / = no result given. Unless noted, how the calls were made is not given here.

SMILES	PABP FP inh	MLLE-PAM2 inh	eIF4H FP inh	TCR CD3 inh	BSA probe FL	TCR-CD3 conf
CC(C)NC1(c2ccccc2)CCCCC1	/	/	/	-3	/	/
COc1ccc(-c2ccc3c(c2)CN(C(=S)NCCc2ccccc2)Cc2cnnn2-3)cc1	/	-99	/	26*	8	17
CC/C(=N\NC(=O)c1ccccc1)c1c(O)n(C2CCCCC2)c(=O)[nH]c1=O	i	-4	-6	20*	-4	14
CC[n+]1c(-c2ccccc2)c2cc(N)ccc2c2ccc(N)cc21	/	79*	/	90*	103*	93*
c1ccc(CN2COC3CCCCCC32)cc1 (stereo not given)	/	-13	/	/	/	/
COC(=O)C1C(OC(=O)c2ccccc2)CC2CCC1[N+]2(C)C (stereo not given)	/	/	/	-2	/	/
CCOC(=O)[C@]12Cc3cc(C)ccc3[C@H]1N(C1CCCCC1)C(=O)c1cc(OC)ccc12	/	/	/	-1	/	/
COC1C(C)OC(OC2CC(C)(O)Cc3cc4c(c(O)c32)C(=O)c2c(O)cc3c(c2C4=O)OC2OC3(C)C(O)C(N(C)C)C2O)C(OC)C1(C)OC (stereo not given)	/	i	/	80*	51*	40*
CC/C(=N\NC(=O)c1ccccc1Cl)c1c(O)n(C2CCCCC2)c(=O)[nH]c1=O	i	7	-2	21*	-5	18
O=C(NCCN1CCC2(CC1)C(=O)NCN2c1ccccc1)c1cc(C(F)(F)F)ccc1C(F)(F)F	/	/	/	10	/	/

Screening data as filed in PubChem.
